The whole screen tested about 16,000 compounds, of which about 5,700 (36%) were called active. Roughly 24% stayed inconclusive and do not appear here. The list shows a part of the results. A number with no mark means an inactive call. The call rests on the fitted dose curve; in most records, active means well fitted curve in the direction sought with a large enough effect; inconclusive means small, poorly fitted or top-dose-only effect, or effect the other way; inactive means no such curve, though single readings can be large or run the other way.
On the % scale 0 is the no-effect control and ±100 the full control effect.

The target in the assay is Cytochrome P450 1A2 (Homo sapiens) (UniProt P05177). As to the kind of experiment: Cytochrome panel assay with activity outcomes. The following applies: recombinant CYP, pro-luciferin dealkylation, luminescence, p450-cyp1a2; series mostly up to 57.1 µM.
Cytochrome P450 1A2 (Homo sapiens), sequence (P05177 whole entry, looked up): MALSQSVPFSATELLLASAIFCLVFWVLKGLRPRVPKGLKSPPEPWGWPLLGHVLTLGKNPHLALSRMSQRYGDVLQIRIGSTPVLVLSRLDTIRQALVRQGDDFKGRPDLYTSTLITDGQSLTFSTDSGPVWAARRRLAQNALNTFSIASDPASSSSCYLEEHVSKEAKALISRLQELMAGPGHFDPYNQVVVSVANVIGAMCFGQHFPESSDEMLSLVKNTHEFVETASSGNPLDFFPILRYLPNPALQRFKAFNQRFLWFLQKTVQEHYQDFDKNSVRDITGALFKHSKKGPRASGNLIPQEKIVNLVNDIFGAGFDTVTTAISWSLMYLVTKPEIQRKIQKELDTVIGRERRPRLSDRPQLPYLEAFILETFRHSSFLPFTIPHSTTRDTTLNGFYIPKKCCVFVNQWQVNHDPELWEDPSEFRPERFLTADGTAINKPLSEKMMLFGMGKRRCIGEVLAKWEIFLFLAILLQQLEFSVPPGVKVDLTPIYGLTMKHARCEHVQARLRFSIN
The AC50 is the midpoint of the concentration-response curve, whichever way the signal moves. As to `COc1ccc2[nH]c3c(c2c1)CCN=C3C`, the AC50 is 1.58 µM (active).
With `COc1ccc2c3c([nH]c2c1)C(C)=NCC3`, the AC50 is 0.794 µM (active).
The same measure, in the same setting: the figure for `CC1=NCCc2c1[nH]c1cc(O)ccc21` is 12.6 µM (active).
The same measure, in the same setting: the figure for `COc1ccc2[nH]c3c(c2c1)CCNC3` is 3.16 µM (active).
For the compound `CCN(CC)CCO[C@H]1CC[C@@]2(C)C(=CC[C@@H]3[C@H]2CC[C@]2(C)C(=O)CC[C@H]32)C1`, the AC50 entry was “inactive”.
The same measure, in the same setting: the entry for `c1ccc(N2CCC3(CCNCC3)CC2)cc1` is “inactive”.
Regarding `C[C@@]12CC[C@@H]3[C@H](CCC4=CC(=O)CC[C@]43C)[C@@H]1CC[C@@H]2C(=O)COS(=O)(=O)c1ccc(Br)cc1`, the activity, negative = inhibition is -3.63% [at 11.4 µM].
The same measure, in the same setting: in the case of `NS(=O)(=O)c1ccc(-c2ccc([As](=O)(O)O)cc2)cc1` it was -0.225% [at 11.4 µM].
Regarding `C[C@@H]1CC[C@@H]2N(C1)C[C@H]1[C@@](O)([C@H](O)C[C@]3(O)[C@H]4CC[C@H]5[C@]6(O)O[C@]4(C[C@]13O)[C@@]5(C)CC[C@@H]6O)[C@@]2(C)O`, the activity, negative = inhibition was -15.8% [at 11.4 µM].
Same read-out and setting: the figure for `COc1cccc2c1[C@H](CO)N1[C@H](C#N)[C@@H]3C[C@H](C(=O)O)[C@@H]([C@@H]1C2)N3C` is -21% [at 2.29 µM].
Regarding `CCCN1CCC[C@@H]2Cc3[nH]ncc3C[C@H]21`, the AC50 entry was “inactive”.
With `COc1cc2c3cc1Oc1c(O)c(OC)cc4c1[C@@H](Cc1ccc(cc1)Oc1cc(ccc1O)C[C@H]3N(C)CC2)N(C)CC4`, the activity, negative = inhibition was -8.21% [at 11.4 µM].
With `CCc1ccccc1NC(=O)NC1CC2CCC(C1)N2Cc1cccs1` (stereo unspecified), the AC50 result was “inactive”.
Regarding `NCCCNCCSP(=O)(O)O`, the AC50 entry is “inactive”.
Same read-out and setting: the entry for `CC(=O)[C@@H]1CC[C@@H]2[C@@H]3CC=C4C[C@H](OS(=O)(=O)O)CC[C@@]4(C)[C@H]3CC[C@]21C` is “inactive”.
Take `C[C@H]1CC[C@@]2(NC1)O[C@@H]1C[C@H]3[C@@H]4CC=C5C[C@@H](O)CC[C@]5(C)[C@@H]4CC[C@]3(C)[C@@H]1[C@@H]2C`: the AC50 result is “inactive”.
On the same count and under the same terms, the entry for `CCCn1c(=O)c2[nH]c(C3CCCC3)nc2n(CCCOC(=O)c2ccc(S(=O)(=O)F)cc2)c1=O` is “inactive”.
With `CCCCCCCCC(=O)NCc1ccc(O)c(OC)c1`, the half-maximal activity concentration (AC50) was 12.6 µM (active).
On the same count and under the same terms, in the case of `O=C(Nc1ccc(Cl)cc1)Nc1nccs1` it was 0.141 µM (active); in that of `CC(C)(C)c1o[nH]c(=O)c1C[C@H](N)C(=O)O`, “inactive”.
Regarding `CCOC(=O)N(c1ccccc1)P1(=S)OCCO1`, the AC50 is 20 µM (active).
Still for that read-out and setting: the entry for `Cn1cccc1CNCCc1ccccc1` is “inactive”; for `CN1[C@H]2CC(=O)C[C@@H]1[C@@H](O)C2` it is “inactive”.
In the case of `NCCc1ccc(S(=O)(=O)O)cc1[N+](=O)[O-]`, the activity, negative = inhibition is -6.66% [at 11.4 µM].
Consider `CCCN(CCC)[C@@H]1CCc2ccc(O)cc2C1`, for which the AC50 entry was “inactive”.
`C[C@H](c1ccccc1)N1CCN([C@@H](C)c2ccccc2)CC1`: the activity, negative = inhibition was -16% [at 2.29 µM].
In the case of `CN1CC[C@@]23c4ccccc4N[C@H]1[C@]21CCN(C)[C@@H]3Nc2ccccc21`, the activity, negative = inhibition was -4.88% [at 25.6 µM].
Take `COc1ccc2c(c1)CCC1[C@@H]2CCC2(C)[C@@H](NCCCCCCN3C(=O)C=CC3=O)CC[C@@H]12` (stereo partly specified): the AC50 entry was “inactive”.
On the same count and under the same terms, in the case of `Cn1cnc(CCN)c1` it was “inactive”; in that of `CC1CN=C(Nc2cccc3ccccc23)S1` (stereo unspecified), 2 µM (active); in that of `CNC[C@H](O)c1ccc(O)c(OC)c1`, “inactive”.
Still for that read-out and setting: in the case of `O=C(c1csnn1)N1CCC2(CC1)CN(Cc1ccncc1)C2` it was 10 µM (active); in that of `Cc1cc(=O)n(-c2ccccc2)n1C`, “inactive”.
In the case of `CC[C@@]1(c2ccc(N)cc2)CCC(=O)NC1=O`, the AC50 result is “inactive”.
Still for that read-out and setting: the entry for `C[N+]1(C)[C@@H]2CC[C@H]1CC(OC(=O)c1c[nH]c3ccccc13)C2` (stereo partly specified) is “inactive”; for `Cn1cc(C(=O)C(=O)N[C@H]2CN3CCC2CC3)c2ccccc21` it is 15.8 µM (active).
Same read-out and setting: in the case of `N[C@H](C(=O)O)c1cc(=O)[nH]o1` it was “inactive”; in that of `CCNC[C@H](O)c1cccc(O)c1`, “inactive”; in that of `C[C@H]1CC[C@@]2(NC1)O[C@@H]1C[C@H]3[C@@H]4CC[C@@H]5C[C@@H](O)CC[C@@]5(C)[C@@H]4CC[C@]3(C)[C@@H]1[C@@H]2C`, “inactive”.
In the case of `Nc1nc(OCc2ccccc2)c2[nH]cnc2n1`, the AC50 was 1 µM (active).
The same measure, in the same setting: in the case of `CCN1C[C@@]2(COC)CC[C@H](O)[C@@]34[C@@H]2C[C@@H]([C@@H]13)[C@]1(O)C[C@@H](OC)C2C[C@H]4[C@H]1[C@H]2OC(C)=O` it was “inactive”; in that of `C[C@]1(C(=O)O)[C@@H]2CC[C@@H](O2)[C@@]1(C)C(=O)O`, “inactive”; in that of `CCCN(CCC)[C@@H]1CCc2cccc(O)c2C1`, “inactive”.
Still for that read-out and setting: in the case of `C[N+]1([O-])[C@@H]2CC[C@H]1CC(OC(=O)[C@@H](CO)c1ccccc1)C2` (stereo partly specified) it was “inactive”; in that of `CN1CCc2cc(O)cc3c2[C@H]1Cc1ccc(O)c(O)c1-3`, 12.6 µM (active); in that of `O=C(NC1CCCCC1)NC1CC2CCC(C1)N2Cc1nnnn1Cc1ccc2c(c1)OCO2` (stereo unspecified), “inactive”.
On the same count and under the same terms, the entry for `C=Cn1ccnc1P(=S)(c1nccn1C=C)C1CCCCC1` is “inactive”.
For the compound `Cc1cc[c]([Sb]2[O][C@H]([C@H](O)[C@H](O)C(=O)O)[C@@H](CO)[O]2)cc1`, the activity, negative = inhibition was -11.9% [at 11.4 µM].
As for `NC(=O)c1ncn([C@H]2O[C@@H](CO)[C@@H](O)[C@@H]2O)n1`, the activity, negative = inhibition was 2.01% [at 25.6 µM].
Turning to `S=C(S)N1CCCC1`, the AC50 is 31.6 µM (active).
As to `Cc1cc(OCc2ccc([N+](=O)[O-])cc2)c2c3c(c(=O)oc2c1)CCCC3`, the AC50 was 2.24 µM (active).
Turning to `NCc1cc(=O)[nH]o1`, the AC50 entry was “inactive”.
Turning to `c1ccc(N2CCCC3(CCNCC3)C2)cc1`, the AC50 entry is “inactive”.
Regarding `CNC(=S)NC1CC2CCCC(C1)N2CC(C)C` (stereo unspecified), the AC50 result was “inactive”.
The same measure, in the same setting: in the case of `Nc1ncnc2c1ncn2[C@@H]1O[C@@H](COP(=O)(O)CP(=O)(O)OP(=O)(O)O)[C@H](O)[C@@H]1O` it was “inactive”; in that of `CCCCN1C(=O)C(C2c3ccccc3C(=O)N2Cc2ccccc2)C(=O)NC1=S` (stereo unspecified), 12.6 µM (active); in that of `CCOCCN1CCC(OC(C)=O)C(C)C1` (stereo unspecified), “inactive”.
Turning to `C[C@H](N)[C@H](O)c1ccc(O)c(O)c1`, the AC50 entry was “inactive”.
With `Cc1nc2sccc2c(=O)n1-c1ccccc1Cl`, the AC50 result is “inactive”.
As to `CC[C@H](C(=O)[C@H](C)[C@H](O)[C@H](C)CCc1ccc(C)c(O)c1C(=O)O)[C@H]1O[C@](CC)([C@@H]2CC[C@@](O)(CC)[C@H](C)O2)C[C@H]1C`, the AC50 result is “inactive”.
On to `C[C@]12CC[C@H]3c4ccc(O)cc4CC[C@@H]3[C@H]1CC[C@@H]2OC(=O)CCc1ccccc1`, for which the activity, negative = inhibition is -13.8% [at 2.29 µM].
Consider `CC(=O)O[C@H]1C[C@@H](O[C@@H]2[C@H](C)O[C@H](O[C@@H]3[C@H](C)O[C@H](O[C@@H]4CC[C@@]5(C)[C@@H](CC[C@]6(C)[C@]5(C)C[C@H](O)[C@]5(C)[C@@H](C7=CC(=O)OC7)CC[C@@]56O)C4)C[C@@H]3O)C[C@@H]2O)O[C@@H](C)[C@H]1O[C@H]1O[C@@H](CO)[C@@H](O)[C@@H](O)[C@@H]1O`, for which the AC50 entry was “inactive”.
Regarding `[N-]=[N+]=CC(=O)CC[C@H](N)C(=O)O`, the activity, negative = inhibition is -10.9% [at 11.4 µM].
For the compound `CCC1(CC)C(=O)C=CNC1=O`, the activity, negative = inhibition was -8.09% [at 25.6 µM].
Consider `C[C@]12N[C@H](Cc3ccccc31)c1ccccc12`, for which the AC50 entry was “inactive”.
Still for that read-out and setting: the entry for `N#CC(C#N)=Cc1cc(O)c(O)c(O)c1` is “inactive”; for `Fc1ccc(CCNCc2ccc(Cl)c(Cl)c2)cc1` it is 2.24 µM (active).
In the case of `O=C1CCCN1CC#CCN1CCCC1`, the AC50 entry is “inactive”.
For the compound `CCSc1nnc(C(N)Cc2ccccc2)o1` (stereo unspecified), the AC50 result is “inactive”.
In the case of `CNC[C@H](O)c1ccc(O)cc1`, the activity, negative = inhibition is -7.35% [at 25.6 µM].
In the case of `COCCNC(=S)NC1CC2CCCC(C1)N2Cc1cccs1` (stereo unspecified), the AC50 result is “inactive”.
Regarding `COc1ccc(OC)c([C@H](O)[C@H](C)N)c1`, the AC50 entry was “inactive”.
As to `OC(Cn1c2ccccc2c2ccccc21)C[n+]1ccccc1` (stereo unspecified), the AC50 is 3.16 µM (active).
On the same count and under the same terms, the figure for `COC(=O)Nc1nc2ccc(C(=O)c3cccs3)cc2[nH]1` is 1.58 µM (active).
Take `O=C(O)[C@@H](O)[C@@H](O)[C@@H]1[O][Sb][O][C@@H]1CO`: the activity, negative = inhibition is -5.14% [at 2.29 µM].
Same read-out and setting: in the case of `O=C(O)CSCC(=O)O` it was -2.34% [at 11.4 µM].
Regarding `C=CCN1CC[C@@]23c4c5ccc(O)c4O[C@H]2/C(=N\N=C2/CC[C@@]4(O)[C@H]6Cc7ccc(O)c8c7[C@@]4(CCN6CC=C)[C@@H]2O8)CC[C@]3(O)[C@@H]1C5`, the AC50 result is “inactive”.
On the same count and under the same terms, the figure for `NC1=Nc2ccccc2Oc2ccccc21` is 12.6 µM (active); for `COC(=O)N1CCC2(CCCN(C)C2)CC1` it is “inactive”; for `CC(=O)c1ccc2c(c1)N(CCCN(C)C)c1ccccc1S2` it is 1.58 µM (active).
Still for that read-out and setting: the entry for `Clc1cnc(Oc2ccc(Oc3ncc(Cl)cc3Cl)cc2)c(Cl)c1` is “inactive”.
For `COc1ccc(C[C@H]2NC[C@H](O)[C@@H]2OC(C)=O)cc1`, the AC50 entry is “inactive”.
On the same count and under the same terms, the entry for `COc1ccccc1CC1C(=O)C2CCN1CC2` (stereo unspecified) is “inactive”; for `CC[C@@H]1CN2CCc3cc(OC)c(OC)cc3[C@H]2C[C@@H]1C[C@@H]1NCCc2cc(O)c(OC)cc21` it is “inactive”; for `O=C1NC(=S)NC(=O)C1=Cc1cccc2cc3ccccc3cc12` it is 0.398 µM (active).
With `C=C(C)CN1CC[C@@]23c4c5ccc(O)c4O[C@H]2c2[nH]c4ccccc4c2C[C@]3(O)[C@@H]1C5`, the AC50 entry was “inactive”.
Take `COc1cc(CCN)ccc1O`: the AC50 entry is “inactive”.
For the compound `CN(C)c1ccc(NC(=O)CN2C(=O)CN=C(c3ccccc3)c3ccccc32)cc1`, the concentration at half-maximal activity (AC50) is 10 µM (active).
On to `CCCCC1(CCCC)C(=O)NC(=Nc2cccc(C)c2)NC1=O`, for which the AC50 result is “inactive”.
On to `c1ccc(CN2CCCC3(CCNCC3)C2)cc1`, for which the AC50 entry was “inactive”.
As to `COc1ccc(NC(=O)N2CC[C@@]3(CCCN(C(=O)Oc4ccccc4)C3)C2)cc1`, the AC50 result was “inactive”.
On the same count and under the same terms, the entry for `Cc1cc(NC(=O)CCC(=O)N2CCC3(CC2)OCCO3)no1` is “inactive”.
In the case of `c1ccc2sc(C3(N4CCCCC4)CCCCC3)cc2c1`, the AC50 result is “inactive”.
Regarding `C=C[C@H]1CN2CC[C@@H]1C[C@H]2[C@@H](O)c1ccnc2ccccc12`, the AC50 result is “inactive”.
With `CCN(CC)c1ccc(/C=C2/C(=O)NC(=O)N(CC3CCCO3)C2=O)cc1` (stereo unspecified), the AC50 was 12.6 µM (active).
With `c1ccc(CN2CC[C@@]3(CCCNC3)C2)cc1`, the AC50 entry was “inactive”.
The same measure, in the same setting: in the case of `c1ccc2c(c1)OC[C@@H](C1=NCCN1)O2` it was “inactive”; in that of `C[C@H](Br)C(=O)c1ccc2cc(Br)c3ccccc3c2c1`, 0.158 µM (active).
As to `C[C@@H]1O[C@H]1P(=O)(O)O`, the AC50 entry was “inactive”.
`CCC12C=CCN3CCC4(c5cc(Br)c(OC)cc5N(C)C4C(O)(C(=O)OC)C1OC(C)=O)C32` (stereo unspecified): the AC50 result was “inactive”.
Same read-out and setting: the entry for `Cc1ccc(C2CC(=O)C(C=NCCN3CCN(C(=O)Cc4ccccc4)CC3)=C(O)C2)cc1` (stereo unspecified) is “inactive”.

For the origin of these results see PubChem BioAssay AID1851 (National Center for Advancing Translational Sciences (NCATS), 2009).
